MCF10A rerep – DNA re-replication induction in MCF 10a cells; MCF 10A DNA re-replication, Hoechst nuclear intensity, 48 h; Potency, µM (series often up to 46.1 µM), for inactives: at the highest dose activity, positive = re-replication, hits mostly activators; AID 624296; actives 2.9% (n = 350,000); further: % of control where 0% means no effect; nearly all actives have a fitted effect of over 50% in size
SW480 rereplic – inducers of DNA re-replication in SW480 colon cancer cells | SW480 DNA re-replication, Hoechst DNA content imaging, 48 h | Potency, µM (top dose mostly 46.1 µM), for inactives: at the highest dose re-replication activation, hits mostly activators | actives 1.8% (n = 340,000); further: % of control where 0% means no effect; nearly all actives have a fitted effect of over 55% in size
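Image-based read-out: total Hoechst fluorescence of nuclei (405 nm excitation, 500-530 nm emission), with hits raising the fraction of high-intensity nuclei. SW480 colon cells incubated 48 hr with compounds at 37 C.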
KB-V1 MDR tox – KB-V1 MDR subline cytotoxicity; KB-V1 MDR cells viability, CellTiter-Glo, 72 h; Potency, µM (series often up to 46.1 µM), most hits filed as cytotoxic; actives 3.4% (n = 400,000); further: on the % scale 0 is the no-effect control and ±100 the full control effect; nearly all actives have a fitted effect of over 60% in size
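Cytotoxicity via CellTiter-Glo luminescence after 72 h compound exposure at 37 degrees C. Cells: drug-selected KB-V1 line, DMEM phenol-red free plus 10% FBS. Compounds tested at multiple concentrations; normalized data fitted to concentration-effect curves.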
KB-3-1 cytotox – kills parental KB-3-1 adenocarcinoma cells | KB-3-1 viability, CellTiter-Glo ATP luminescence, 72 h | AID 1347075 | Potency, µM (doses to about 46.1 µM), most hits filed as cytotoxic | actives 1.4% (n = 400,000); further: on the % scale 0 is the no-effect control and ±100 the full control effect; nearly all actives have a fitted effect of over 60% in size
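Parental KB-3-1 adenocarcinoma cells in phenol-red-free DMEM with 10% FBS were pin-treated with compounds at several concentrations, incubated 72 h at 37 °C, and viability read by CellTiter-Glo luminescence; concentration-effect curves were fitted after normalization.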
HT1080-NT tox – kills 2HG-producing HT-1080-NT fibrosarcoma cells | actives 1.6% (n = 360,000) | HT-1080-NT fibrosarcoma viability, CellTiter-Glo ATP luminescence, 48 h | Potency, µM (top dose mostly 46.1 µM), for inactives: at the top dose activity, negative = less viability, hits mostly cytotoxic;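 further: NT is the 2HG producing partner of a matched IDH1 knockdown line; 0% = DMSO-treated cells and -100% = media-only wells without cells; nearly all actives have a fitted effect of over 55% in size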
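HT-1080-NT; 750 cells/well; 5% FBS RPMI; 48 h compound, 37 degrees C; CellTiter-Glo luminescence; curve fitting and curve-class assignment.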
HT1080 IDH1KD tx – HT-1080 IDH1 knockdown cell toxicity (counter line); actives 2% (n = 360,000); HT-1080 IDH1 knockdown viability, ATP luminescence, 48 h; Potency, µM (top dose mostly 46.1 µM), inactives show at the highest dose activity, negative = toxicity, most hits filed as cytotoxic;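 further: 0% = DMSO wells and -100% = cell-free medium wells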
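Viability of IDH1-knockdown HT-1080 fibrosarcoma cells was assessed by CellTiter-Glo after 48 h at 37 °C with titrated compound; concentration-effect curves were classified by fit quality and response size.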
* hit, by the source's call; i = inactive; ? = inconclusive; . = not tested or not shown; [ ] = another dose, or the depositor's remark. The list is not random: actives were taken first. Their share in the collection is about 8%. The call rests on the fitted dose curve; in most records, active means well fitted curve in the direction sought with a large enough effect; inconclusive means small, poorly fitted or top-dose-only effect, or another doubt; inactive means no such curve, though single readings can be large; an effect the other way counts as inactive or inconclusive. Potency means the concentration at half of the fitted maximal effect.

SMILES	MCF10A rerep	SW480 rereplic	KB-V1 MDR tox	KB-3-1 cytotox	HT1080-NT tox	HT1080 IDH1KD tx
CC1Oc2ccccc2N(CC(=O)N2CCc3ccccc32)C1=O (configuration not stated)	8%	-6%	15µM*	i	-3%	-3%
O=C(N/N=C/C(Br)=C\c1ccccc1)c1ccc2nc[nH]c2c1	23µM*	?	i	?	0%	?
CCN(CC)CCCN(C(=O)c1ccccc1C)c1nc(-c2ccc(OC)cc2)cs1	6%	-3%	i	i	-26%	-22%
C(=N\Nc1nc2ccccc2[nH]1)/c1ccc2c(c1)OCCO2	1%	-7%	i	?	-8%	?
O=C(NC1CCCCC1)c1cc([N+](=O)[O-])ccc1N1CCCCC1	-6%	0%	9.2µM*	i	-10%	-5%
Cc1ccc2nc(-c3ccccc3)cn2c1	-4%	-17%	10µM*	12µM*	12µM*	12µM*
Cc1ccc(C(=O)c2cc([N+](=O)[O-])ccc2N2CCOCC2)cc1C	?	.	3.7µM*	16µM*	?	1.8µM*
CCc1ccc(CNC(=O)c2c3c(nc4ccccc24)C(=O)N(C2CCCCC2)C3)cc1	.	.	13µM*	i	.	.
CSc1nsc(/C=C/Nc2ccc(F)cc2F)c1C#N	?	?	i	i	-4%	-3%
NC(=O)c1sc2nc3c(cc2c1N)CCCCCC3	12%	-12%	i	i	-5%	-10%
COc1ccc(C(CNC(=O)c2cccc(S(=O)(=O)Nc3ccc(C)cc3)c2)N2CCCCC2)cc1 (configuration not stated)	-1%	21%	i	i	-24%	-18%
CCOc1cc(/C=C\[N+](=O)[O-])ccc1OCC(=O)Nc1ccccc1C	2.9µM*	?	i	i	2.9µM*	6.5µM*
COC12NC(=O)N(C)C1(OC)C(=O)N(C)C(=O)N2C (configuration not stated)	?	0.65µM*	i	i	2%	23%
CSc1cccc(NC(=O)C2CCCN(c3ncnc4c3nc3n4CCCCC3)C2)c1 (configuration not stated)	10%	2%	15µM*	?	2%	5%
Cc1cc(F)ccc1S(=O)(=O)Nc1ccccc1C(=O)Nc1ccccc1-c1nc2ccccc2[nH]1	3.7µM*	?	18µM*	?	?	?
c1ccc(N2CCN(Cc3ccnc4ccccc34)CC2)cc1	5%	5%	i	16µM*	-4%	?
Cc1ccc(SCCSc2nc(N)cc(=O)[nH]2)cc1	17%	-3%	8.2µM*	i	-4%	-3%
CCOc1ccccc1Nc1nnc(SCC(=O)Nc2nc(-c3ccc(OC)cc3)cs2)s1	0%	0%	i	i	-5%	9%
COc1cc(CCC(=O)OCC(=O)Nc2ccc(C(N)=O)cc2)cc(OC)c1OC	-4%	-4%	i	i	5%	2%
CN(C)CCCNc1c2ccccc2nc2ccccc12	?	?	12µM*	1.6µM*	4.1µM*	5.2µM*
O=C(Nc1ccccc1F)c1ccc2snnc2c1	-1%	18%	i	i	-6%	-9%
O=C(CN1CC[n+]2c(-c3ccccc3)csc21)c1ccc(Br)cc1	6%	-8%	?	i	21µM*	0%
COc1cc(-c2ccc3c(=O)c4ccccc4n(C)c3c2)cc(OC)c1OC	?	13µM*	?	?	?	?
COc1ccccc1NC(=S)N(Cc1ccco1)Cc1cc2cc(C)c(C)cc2[nH]c1=O	2.1µM*	5.8µM*	2.6µM*	?	?	7.3µM*
O=S(=O)(Nc1ccc(-c2ccc(N3CCOCC3)nn2)cc1)c1ccc(Cl)c(Cl)c1	12%	-69%	i	i	-28%	-17%
SMILES	MCF10A rerep	SW480 rereplic	KB-V1 MDR tox	KB-3-1 cytotox	HT1080-NT tox	HT1080 IDH1KD tx
Cn1cnc([N+](=O)[O-])c1Oc1ccc2ccccc2c1	4.1µM*	6.5µM*	?	?	-18%	?
O=C(NCc1cccs1)C1CC(=O)N(C2CCCC2)C1 (configuration not stated)	-5%	-8%	i	i	2%	-4%
CC(=O)NCCc1nc2cc(NC(=O)c3ccccc3C)ccc2n1C	0.58µM*	-2%	?	i	4%	0%
Cn1c(=O)cc(OCCCC(=O)N2CCN(c3ccccc3)CC2)c2ccccc21	9.2µM*	-1%	?	i	-5%	-19%
Cc1ccc(NNC(=O)c2c(C)noc2C)cc1Cl	5%	-1%	i	i	-13%	?
Cc1ccc(CSc2nc3c(c(N(C)C)n2)CCCC3)cc1	13µM*	15µM*	?	?	-25%	?
COc1cc(Br)cc(/C=N/NC(=O)Cc2ccccc2)c1O	?	?	i	i	18µM*	8.2µM*
COc1ccc(CNc2nc3ccccc3n2Cc2ccc(Cl)cc2)cc1OC	?	5%	i	i	21µM*	16µM*
CC(C)c1ccc(C2(C)NC(=O)N(CC(=O)NCC3COc4ccccc4O3)C2=O)cc1 (configuration not stated)	4%	2%	16µM*	i	-3%	4%
Cc1nc(Cc2nnc(SCC(=O)N3CCN(c4ccc(F)cc4)CC3)o2)cs1	1%	-16%	i	i	6%	0%
CN(C)c1ccc(Nc2nc(N)c3ccccc3n2)cc1	-22%	-4%	?	?	?	?
Cc1ccc(-c2nnc(N3CCC(C)CC3)c3ccccc23)cc1C	?	11%	?	i	?	29µM*
Cc1cc(C)n(CCCNC(=O)Cn2nnnc2CN2C[C@@H](C)O[C@@H](C)C2)n1	-5%	0%	i	i	2%	1%
COc1ccc(-c2nn(-c3ccccc3)cc2/C=C/C(=O)OCC(=O)Nc2ccc(C#N)cc2)cc1	21%	-2%	9.2µM*	i	3%	20%
CCOc1ccccc1N1C(=O)CC(Sc2n[nH]c(-c3ccccc3)n2)C1=O (configuration not stated)	15µM*	?	i	i	26%	?

Assay outcomes as filed in PubChem.
